Sampled rows, rich in hits. Any-hit rate of the full collection: about 19%.
MCF10A rereplic = inducers of DNA re-replication in MCF 10A breast cells | MCF 10A DNA re-replication, Hoechst nuclear intensity, 48 h | Potency, µM (doses to about 46.1 µM), inactives show at the highest dose activity, positive = re-replication, usual class: activators | hit rate 2.9% among 350,000; also: potency is read from the fitted curve at half-maximal effect; % of control where 0% means no effect; nearly all actives have a fitted effect of over 50% in size
IL1B secr inh = inflammasome signaling inhibition, IL-1 beta readout. THP-1 LPS/ATP IL-1B secretion, AlphaLISA, 16 h; active compounds read low. AID 743279. activity change, % at 57.5 µM. hit rate 4.7% among 360,000; in the data active = activity change below about -50%; inconclusive = mostly about -30% to -49%; also: % is scaled to controls: 0 for no effect and ±100 for the full control effect
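Secreted IL-1B measured by AlphaLISA bead assay after 16 h compound exposure of THP-1 cells; compounds (final up to 57.5 uM) added 1 h before LPS (250 ng/mL) and ATP (1.25 mM) stimulation; lower signal means less secretion.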
DT40 TDP1 no CPT = qHTS for Inhibitors of human tyrosyl-DNA phosphodiesterase 1 (TDP1): qHTS in cells in absence of CPT; DT40 Tdp1-/- hTDP1 cells, no CPT, ATP luminescence, 48 h; hit rate 15% among 420,000; AID 686978, 2013; Potency, µM (top dose mostly 46.2 µM), inactives show top-dose activity change, negative = growth inhibition, most hits filed as inhibitors; also: potency is read from the fitted curve at half-maximal effect; % is scaled to controls: 0 for no effect and ±100 for the full control effect; nearly all actives have a fitted effect of over 55% in size
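A cellular qHTS used chicken DT40 cells lacking endogenous Tdp1 but carrying stably transfected human TDP1. Compounds were applied without camptothecin, and cell growth kinetics were judged by ATP-dependent luminescence after ≥48 hr.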
DT40 TDP1 CPT = DT40-hTDP1 cell growth loss with CPT; chicken DT40 Tdp1-/-;hTDP1 cells + 20 nM CPT, ATP luminescence, 48 h; Potency, µM (top dose mostly 46.2 µM), for inactives: top-dose activity change, negative = growth inhibition, hits mostly inhibitors; hit rate 12% among 420,000; AID 686979; also: potency is read from the fitted curve at half-maximal effect; % is scaled to controls: 0 for no effect and ±100 for the full control effect; nearly all actives have a fitted effect of over 55% in size
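Chicken DT40 Tdp1-/- cells complemented with human TDP1, 400 cells/well, exposed to compounds plus 20 nM camptothecin for at least 48 h at 37 C; viability read as ATP content by CellTiter-Glo luminescence.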
BCR signal inh = blocks chronic active B-cell receptor signaling; ABC-DLBCL IkBa-CBG/CBR reporter, luminescence ratio, 4 h; Potency, µM (series often up to 46.1 µM), without a hit: at the top dose activity change, negative = inhibition, usual class: inhibitors; hit rate 0.05% among 340,000; AID 493014; active = well fitted inhibition curve with a large enough effect in the signal ratio, with a control signal flat, not every such curve was filed as active; inconclusive = small, poorly fitted or top-dose-only effect, or effect the other way, or a change in a side signal; the % refers to the signal ratio;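 also: potency is read from the fitted curve at half-maximal effect; plate controls were basal doxycycline-induced cells for no effect and cells given 10 µM MG132 for full effect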
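TMD8 ABC-DLBCL cells carrying doxycycline-inducible green luciferase fused to IkappaBalpha plus unfused red luciferase were exposed to compounds (up to 46 uM) for 4 hrs at 37C. Activity came from the overlap-corrected green/red luminescence ratio.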
SW480 rerep = DNA re-replication induction in SW480 cells | SW480 DNA re-replication, Hoechst DNA content imaging, 48 h | Potency, µM (highest dose often 46.1 µM), without a hit: at the highest dose re-replication activation, usual class: activators | hit rate 1.8% among 340,000; also: potency is read from the fitted curve at half-maximal effect; % of control where 0% means no effect; nearly all actives have a fitted effect of over 55% in size
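Hoechst fluorescence of nuclei (405 nm excitation, 500-530 nm emission) measured by plate-scanning imager after 48 hr compound exposure at 37 C; re-replication scored as increased number of nuclei with elevated intensity.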
* = called active by the depositor; u = inconclusive; x = no result shown; + = active, no number; [ ] = dose if it differs, or a comment. Unless noted, calls follow the shape of the dose curve; as a rule, active = well fitted curve in the direction sought with a large enough effect; inconclusive = small, poorly fitted or top-dose-only effect, or another doubt; inactive = no such curve, though single readings can be large; an effect the other way counts as inactive or inconclusive.

SMILES	MCF10A rereplic	IL1B secr inh	DT40 TDP1 no CPT	DT40 TDP1 CPT	BCR signal inh	SW480 rerep
C=C(c1ccc(O)cc1)c1ccc(O)cc1	u	-58.6*	u	-6.3%	-8.2%	0.2%
CCN1CCN(C(=O)c2ccc3c(c2)N(Cc2ccc(Cl)cc2)C(=O)c2ccccc2S3(=O)=O)CC1	x	x	23.1µM*	u	x	x
COCc1cc(C)nc2sc3c(c12)NC(c1ccc(O)cc1)N(c1ccc(C)cc1)C3=O (centres undefined)	x	x	18.4µM*	18.4µM*	x	x
CC1=C(C(=O)Nc2nc3ccccc3s2)C(c2ccco2)C(C#N)=C(SCC(=O)NC2CCCCC2)N1 (centres undefined)	14.6µM*	u	20.6µM*	13µM*	1.7%	18.4µM*
COc1ccc(Nc2cc(Nc3ccc(OC)cc3)ncn2)cc1	3.7%	-2.3	13.4%	4.8%	-1.0%	24.1%
O=C(Oc1ccc(-c2nnco2)cc1)c1cc(S(=O)(=O)N2CCOCC2)ccc1F	x	4.2	-27.2%	-7.1%	x	x
CCC(Cn1nnc2ccccc2c1=O)NC(=O)Nc1cc(C)cc(C)c1 (centres undefined)	x	x	u	-21.5%	x	x
CCCN1CCN(CCCNC(=O)c2ccc3c(c2)sc2nc(-c4ccc(OC)cc4)cn23)CC1	x	x	1.03µM*	1.46µM*	x	x
CCc1cccc(C)c1NC(=O)CCN1C(=O)NC(C)(C)C1=O	9.3%	-14.8	-2.8%	2.9%	0.1%	-1.0%
O=[N+]([O-])c1ccccc1S(=O)(=O)N/C(=N/S(=O)(=O)c1ccccc1)c1ccccc1	-6.5%	29.4	7.2%	0.2%	4.7%	-13.5%
CCC1(O)CC(c2ccccc2)=NN1C(=O)c1ccccc1F (centres undefined)	3.8%	0.8	-11.6%	0.6%	x	-2.1%[9.22 µM]
CCOC(=O)[C@@H]1[C@H]2COc3cc(OC)ccc3[C@@H]2N2C(=O)N(c3ccc(Cl)cc3)C(=O)[C@@]12C	5.0%	-15.8	u	u	u	u
Fc1ccc(Nc2c3c(nc4ccccc24)CCC3)cc1	0.6%	-95.6*	10.3µM*	5.17µM*	u	u
O=[N+]([O-])c1ccc(CSc2ncnc3c2ncn3[C@@H]2O[C@H](CO)[C@@H](O)[C@H]2O)cc1	u	-24.4	13µM*	u	u	0.6%
CCOC(=O)Nc1ccc(S(=O)(=O)N2CCOCC2)cc1	5.3%	-5.4	-18.9%	4.7%	6.6%	-6.9%
COc1ccc(CCNC(=O)c2cc3c(-c4ccccc4F)nn(C)c3s2)c(OC)c1	x	x	5.8µM*	6.51µM*	x	x
COc1ccccc1NC(=O)c1cc(-c2ccc(OC)c(OC)c2)nc2ccccc12	14.4%	-3.6	9.2µM*	16.4µM*	-0.6%	16.2%
Cc1ccc(S(=O)(=O)Nc2cccc(S(=O)(=O)Nc3ccccc3C(=O)O)c2)c(C)c1	12.1%	2.9	3.7%	29.3%	6.4%	-3.4%
Cn1nc(C(C)(C)C)cc1C(=O)NCc1ccc2c(c1)OCO2	-0.1%	4.9	1.84µM*	4.61µM*	-7.4%	-7.4%
C/C(=N\NC(=O)c1nnn(-c2nonc2N)c1CSc1ccc(C)cc1)c1cccs1	x	-5.8	u	-17.6%	x	x
N#Cc1ncc(-c2ccc3c(c2)OCCOCCOCCOCCO3)nc1C#N	18.4µM*	-103.2*	4.61µM*	5.8µM*	2.7%	u
CCC1CN(C(=O)NCc2ccc(F)cc2)c2ccccc2O1 (centres undefined)	-9.5%	-20.9	u	u	2.8%	-0.3%
CCCCNc1c(-c2ccc(OC)c(SC(C)CC)c2)nc2cc(C)ccn12 (centres undefined)	20.6µM*	-85.4*	14.6µM*	16.4µM*	u	u
Cc1nn(-c2ccccc2)c(C)c1CC(=O)NCC1Cc2cc(-c3cncnc3)ccc2O1 (centres undefined)	x	x	-8.7%	7.1%[9.04 µM]	x	x
Cc1ccc(S(=O)(=O)Nc2ccc3c4c(cccc24)CC3)c(C)c1	u	45.4	13µM*	14.6µM*	x	u
Cc1ccc(N2CCN(S(=O)(=O)c3ccc4oc(=O)ccc4c3)CC2)cc1Cl	16.8%	-14.1	-13.0%	0.2%	-0.5%	-1.2%

From PubChem
